High-throughput results (PubChem)
Six1-Eya2 inh = Six1/Eya2 interaction inhibition; 360,000 tested, 0.56% active; Q15475+O00167; AlphaScreen GST-Six1/His-Eya2 binding, biochemical; active compounds read low; activity change, % (no concentration beside the values); in the data active means activity change below about -65%; inconclusive means mostly about -30% to -63%
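AlphaScreen with GST-Six1 and His-Eya2 (5X mix: 250 nM and 500 nM), glutathione donor and nickel acceptor beads; buffer 50 mM Tris pH 8.0, 300 mM NaCl, 1 mM TCEP; 1 h at 37 C in the dark.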
CtBP-E1A blk = blocks the CtBP interaction with E1A; 340,000 tested, 0.49% active; AlphaScreen GST-E1A/His-CtBP binding, 1536-well; active compounds read low; activity change, % (no concentration beside the values); in the data active means activity change below about -65%; inconclusive means mostly about -30% to -63%
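In 5 uL wells, 23 nL compound meets equimolar GST-E1A and His-CtBP (5X stock 125 nM each) for 2 h, 37 °C. Beads (5X, 50 ug/mL) then 1 h, 37 °C, dark.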
TrxR1 inh = inhibitors of rat thioredoxin reductase 1 | O89049 | Potency, µM (highest dose often 114 µM), without a hit: at the top dose activity change, negative = inhibition, hits mostly inhibitors | 390,000 tested, 1% active | recombinant rTrxR1, NADPH fluorescence consumption, selenite substrate; further: potency means the concentration at half of the fitted maximal effect; nearly all actives have a fitted effect of over 65% in size
Target sequence (O89049 whole entry, looked up): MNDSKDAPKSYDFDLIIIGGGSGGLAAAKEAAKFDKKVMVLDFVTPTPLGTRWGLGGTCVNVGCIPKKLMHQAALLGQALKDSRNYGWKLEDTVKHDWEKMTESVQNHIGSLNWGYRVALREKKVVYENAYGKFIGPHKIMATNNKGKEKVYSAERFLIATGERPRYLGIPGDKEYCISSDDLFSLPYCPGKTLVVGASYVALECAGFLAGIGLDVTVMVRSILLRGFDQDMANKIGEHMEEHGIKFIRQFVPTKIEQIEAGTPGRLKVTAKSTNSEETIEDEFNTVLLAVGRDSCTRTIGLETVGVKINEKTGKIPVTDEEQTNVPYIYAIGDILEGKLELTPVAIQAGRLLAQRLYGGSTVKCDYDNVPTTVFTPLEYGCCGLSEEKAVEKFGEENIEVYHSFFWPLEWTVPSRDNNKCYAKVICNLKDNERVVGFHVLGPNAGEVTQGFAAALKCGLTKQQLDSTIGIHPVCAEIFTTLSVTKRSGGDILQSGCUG
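Rat TrxR1 (90 nM in the dispensed reagent) was pre-reduced with 400 uM NADPH for 5 min at room temperature, then incubated with compound for 15 min. After 400 uM selenite was added, NADPH fluorescence (Ex 340/Em 450 nm) was followed for 8 min.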
Eya2 inh = inhibitors of human Eya2 phosphatase activity; AID 488837; O00167; 330,000 tested, 0.006% active; recombinant Eya2, OMFP fluorescence dephosphorylation (OMFP is methylfluorescein phosphate); Potency, µM (highest dose often 76.9 µM), for inactives: at the highest dose activity, negative = inhibition, usual class: inhibitors; further: potency means the concentration at half of the fitted maximal effect
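Eya2 protein (added as 0.2 uM solution) was preincubated with compound for 10 min at ambient temperature in 50 mM HEPES pH 7.5, 50 mM NaCl, 5 uM MgCl2, 0.05% BSA, 1 mM DTT. OMFP (added at 50 uM) then reacted 10 min; fluorescence read at 485/525 nm.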
GALK inhibitor = inhibitors of human galactokinase. P51570. Purified GALK, Kinase-Glo residual ATP luminescence. Potency, µM (series often up to 57.5 µM), for the others: at the top dose activity change, negative = inhibition, usual class: inhibitors. 270,000 tested, 0.007% active. AID 1868; further: potency means the concentration at half of the fitted maximal effect
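Compounds were pin-transferred into ATP buffer (35 uM final), then GALK plus galactose (5 nM, 100 uM final) was added. After 1 h at room temperature, Kinase-Glo Plus was added and luminescence read after 10 min.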
TrxR1 substrate = is turned over as a substrate by rat TrxR1; O89049; purified TrxR1 substrate turnover, NADPH consumption readout; Potency, µM (doses to about 114 µM), inactives show at the top dose activity change, negative = substrate turnover; 390,000 tested, 0.01% active; further: potency means the concentration at half of the fitted maximal effect; nearly all actives have a fitted effect of over 50% in size
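Rat TrxR1, dispensed at 90 nM, was prereduced with 400 uM NADPH (final) for 5 min at ~22 deg C, then incubated with compound 15 min before 400 uM selenite. A first-read NADPH fluorescence drop versus no-compound background flagged substrates.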
* = called active by the depositor; [ ] = remark or other dose. Hits are enriched below; roughly 1.5% of the tested compounds scored in any of these assays. Unless noted, the call rests on the fitted dose curve; in most records, active means well fitted curve in the direction sought with a large enough effect; inconclusive means small, poorly fitted or top-dose-only effect, or another doubt; inactive means no such curve, though single readings can be large; an effect the other way counts as inactive or inconclusive. On the % scale 0 is the no-effect control and ±100 the full control effect.

Screening O=C(Nc1cccc2cccnc12)OC(Cl)(Cl)Cl returned TrxR1 inh -21.2% and TrxR1 substrate 0.8%.
Screening COC1=C/C(=C/c2c(O)c(C#N)c3ccccn23)C=CC1=O returned Six1-Eya2 inh -17.6, TrxR1 inh 12.6µM*, Eya2 inh 10.9%, GALK inhibitor 0.5% and TrxR1 substrate -6.6%.
`Cc1ccc(-c2nn3c(C)nnc3s2)cc1NC(=O)c1ccc(-c2cccc(Cl)c2)o1` gave Six1-Eya2 inh -10.9, CtBP-E1A blk -5.2, TrxR1 inh 35.5µM*, Eya2 inh -7.8%, GALK inhibitor 2.5% and TrxR1 substrate -4.6%.
For O=[N+]([O-])c1cc(S(=O)(=O)N2CCCC2)ccc1O the results were Six1-Eya2 inh 1.0, CtBP-E1A blk 26.4, TrxR1 inh 10.7%[57.1 µM], Eya2 inh 5.6%, GALK inhibitor -1.2% and TrxR1 substrate -10.3%.
For O=C1c2ccccc2C(=O)N1Nc1ccccc1 the results were Six1-Eya2 inh 6.9, CtBP-E1A blk -2.6, TrxR1 inh -3.0%, Eya2 inh -13.9%, GALK inhibitor -1.2% and TrxR1 substrate -7.6%.
`CCn1c(=O)cc(OCC(=O)Nc2cc(OC)c(OC)c(OC)c2)c2ccccc21` gave TrxR1 inh -7.6% and TrxR1 substrate -12.8%.
For CCCCOC(=O)c1ccc(Nc2nc3ccc(C)cc3n3cnnc23)cc1 the results were TrxR1 inh 14.0% and TrxR1 substrate 7.0%.
Screening COC(=O)c1ccc(NC(=O)c2nc(S(=O)(=O)Cc3ccccc3F)ncc2Cl)cc1 returned TrxR1 inh 8.91µM* and TrxR1 substrate -1.1%.
COc1cccc(N2CCN(Cc3nnc(-c4ccc5c(c4)OCO5)o3)CC2)c1 was read as TrxR1 inh 10.2% and TrxR1 substrate 9.4%.
Screening CN(Cc1ccccc1)C(=O)c1[nH]cnc1C(=O)Nc1nccs1 returned Six1-Eya2 inh -73.6*, CtBP-E1A blk inconclusive, TrxR1 inh -13.9%, Eya2 inh 17.0% and TrxR1 substrate -5.4%.
Screening CC1(C)CC(=O)C2=C(C1)OC(N)=C(C#N)[C@@H]2c1ccccc1[N+](=O)[O-] returned Six1-Eya2 inh -1.6, CtBP-E1A blk -1.3, TrxR1 inh 20µM*, Eya2 inh 2.8%, GALK inhibitor 5.3% and TrxR1 substrate 12.4%.
`C=CCOc1ccc(C2/C(=C(\O)c3ccc(F)cc3)C(=O)C(=O)N2CCCN(C)C)cc1` (stereo not given) gave Six1-Eya2 inh 3.1, CtBP-E1A blk -3.1, TrxR1 inh 35.5µM*, Eya2 inh 21.0%, GALK inhibitor 5.3% and TrxR1 substrate -4.2%.
For Cc1nnc2sc(SCC(=O)Nc3ccc(Cl)cc3)nn2c1=O the results were Six1-Eya2 inh inconclusive, CtBP-E1A blk -88.3*, TrxR1 inh 0.9%, Eya2 inh 17.4%, GALK inhibitor 0.9% and TrxR1 substrate 1.0%.
For N=C(N)c1ccc(N=Nc2c(O)ccc3c2[nH]c2ccccc23)cc1 the results were Six1-Eya2 inh inconclusive, CtBP-E1A blk -66.5*, TrxR1 inh 8.7%[11.4 µM] and TrxR1 substrate 5.9%[11.4 µM].
COc1cc2nc(N3CCCCC3)nc(NC3CCN(Cc4ccccc4)CC3)c2cc1OC was read as TrxR1 inh 1.1% and TrxR1 substrate 39.0%.
For C=CCOc1ccccc1CNc1ccc2c(c1)OCCO2 the results were Six1-Eya2 inh -3.0, CtBP-E1A blk -3.9, TrxR1 inh 12.0%[57.1 µM], Eya2 inh -25.2%, GALK inhibitor 0.8% and TrxR1 substrate 11.8%.
For CC1(C)CC2(CC(c3ccccc3F)c3ccc(O)c(O)c3O2)NC(=S)N1 (stereo not given) the results were Six1-Eya2 inh -4.4, CtBP-E1A blk -4.7, TrxR1 inh 2.82µM*, Eya2 inh 2.4%, GALK inhibitor 5.8% and TrxR1 substrate 9.8%[57.1 µM].
CCCc1nc2c(=O)n(C)c(=O)nc-2n(C)n1 was read as Six1-Eya2 inh 0.5, CtBP-E1A blk -6.4, TrxR1 inh -100.9%, Eya2 inh -5.8%, GALK inhibitor 1.78µM* and TrxR1 substrate inconclusive.
Screening Cc1nc2cc(Cl)c(Cl)cc2n1CCCO returned Six1-Eya2 inh 16.1, CtBP-E1A blk 0.1, TrxR1 inh 3.7%[57.1 µM], Eya2 inh inconclusive, GALK inhibitor 2.3% and TrxR1 substrate -1.0%[57.1 µM].
For N#Cc1c(C(F)(F)F)cc(-c2cccs2)nc1SCc1ccc(F)cc1 the results were TrxR1 inh inconclusive and TrxR1 substrate 8.2%.
Screening COc1ccc(-c2cc(C(F)(F)F)nc(SCC(=O)N(C)Cc3ccccc3)n2)cc1 returned TrxR1 inh 25.0% and TrxR1 substrate 17.9%.
For Cc1ccc(C(C[N+](=O)[O-])n2nc(C)cc2C)cc1 (stereo not given) the results were Six1-Eya2 inh 4.0, CtBP-E1A blk -5.8, TrxR1 inh 5.62µM*, Eya2 inh 4.1%, GALK inhibitor -1.9% and TrxR1 substrate -3.8%.
`CCC(Oc1ccccc1F)C(=O)N1CCC(c2nc3ccccc3s2)CC1` (stereo not given) gave TrxR1 inh 24.8% and TrxR1 substrate 2.1%.
Screening COc1cc(/C=C/c2ccnc3ccccc23)cc(OC)c1OC returned TrxR1 inh -2.8% and TrxR1 substrate -3.2%[0.0914 µM].
`COc1ccccc1NC(=O)CCC(=O)Nc1cc(OC)c(NC(=O)c2cccs2)cc1OC` gave Six1-Eya2 inh -95.3*, CtBP-E1A blk -92.8*, TrxR1 inh -9.3%[57.1 µM], Eya2 inh -6.5%, GALK inhibitor 8.2% and TrxR1 substrate 5.6%[57.1 µM].
For CCN(CC)c1ccc(/C=N/NC(=S)NC)c(O)c1 the results were Six1-Eya2 inh -89.6*, CtBP-E1A blk inconclusive, TrxR1 inh -29.0%, Eya2 inh -13.5%, GALK inhibitor 0.0% and TrxR1 substrate -3.2%.
Screening O=S(=O)(c1cccc2ccccc12)N1CCN(c2nc(-c3cccs3)nc3ccccc23)CC1 returned TrxR1 inh -10.3% and TrxR1 substrate 2.5%.
Screening COc1ccc(S(=O)(=O)N2CCC(n3c(C(F)(F)F)nc4cccnc43)CC2)cc1OC returned TrxR1 inh 7.1%[57.1 µM] and TrxR1 substrate -1.6%[57.1 µM].
For O=C1N(c2ccccc2)C[C@@H]2C[C@@H](c3cccs3)N3CCC[C@@]123 the results were Six1-Eya2 inh -0.1, CtBP-E1A blk 1.9, TrxR1 inh 20µM*, Eya2 inh 1.9%, GALK inhibitor 4.6% and TrxR1 substrate 3.8%.
`Cc1ccc(CN(C)C(=O)c2ccccc2Oc2ccccc2)o1` gave Six1-Eya2 inh -0.7, CtBP-E1A blk 2.2, TrxR1 inh 11.2µM*, Eya2 inh -15.3%, GALK inhibitor -1.1% and TrxR1 substrate 6.8%.
Screening O=C(/C=C/c1ccccc1)Oc1ccc(C(=S)N2CCOCC2)cc1 returned Six1-Eya2 inh inconclusive, TrxR1 inh 16.0%[57.1 µM], Eya2 inh -14.3%, GALK inhibitor -1.5% and TrxR1 substrate 0.4%.
